# APP transl inh – inhibitors of APP translation via 5'UTR reporter, primary screen, APP 5'UTR luciferase, SH-SY5Y cells | SH-SY5Y APP 5'UTR-luciferase reporter, luminescence | inhibition, % at 2 µM | 190,000 tested, 0.82% active | AID 1285, 2008;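 active = inhibition above a set limit, derived from the sample mean plus 3 SD, cut at about 45% in these data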
# KLF5 inhibitor – KLF5 expression inhibitors, primary screen, DLD-1 cells, luminescence; DLD-1 KLF5 promoter-luciferase reporter; inhibition, % at 5 µM; 290,000 tested, 0.23% active; AID 1700, 2009;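 active = inhibition above a per-plate limit of that plate's mean compound inhibition plus 3 SD, cut at about 60% in these data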;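 note: 0% = DMSO wells and 100% = LY294002 at 200 µM; higher means less KLF5 promoter-driven luciferase light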
# IEC-6 tox-1 – cytotoxicity in IEC-6 intestinal epithelial cells, primary screen, cytotoxicity control for KLF5 inhibitor project, cell-based, luminescence | IEC-6 cytotoxicity, luminescence viability | inhibition, % at 5 µM | 290,000 tested, 0.78% active | AID 1825, 2009;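 note: 0% = plate median of test compound wells and 100% = cytotoxic reference compound wells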
# Ba/F3 V617F tox – reduced viability of JAK2V617F-dependent Ba/F3 cells, primary screen, JAK2V617F inhibitor project, cell-based, Ba/F3 EpoR-JAK2V617F, luminescence | 220,000 tested, 1.1% active | inhibition, % at 5.6 µM | ATP luminescence;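 active = inhibition above the campaign mean plus 3 SD over all tested compounds, cut at about 24% in these data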;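 note: cytokine-independent growth of Ba/F3 cells driven by EpoR plus mutant JAK2; 0% = DMSO-treated cells and 100% = JAK inhibitor I control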
# BaF3 parental – parental Ba/F3 cell viability inhibition, counter-screen for JAK2V617F inhibitor project, murine pro-B, CellTiter-Glo luminescence. CellTiter-Glo ATP luminescence. inhibition, % at 5.6 µM. 220,000 tested, 1.1% active;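 active = inhibition above a per-campaign cutoff, the mean inhibition of all tested compounds plus 3 SD, cut at about 27% in these data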;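 note: 0% = DMSO wells and 100% = JAK Inhibitor I control wells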
# KLF5 inh confirm – KLF5 expression inhibitors, confirmation, DLD-1 cells, luminescence. shares compounds with KLF5 inhibitor. DLD-1 KLF5 promoter firefly luciferase reporter. inhibition, % at 4 µM. 610 tested, 79% active. AID 1834, 2009;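 active = inhibition above a set limit taken from the earlier primary screen, cut at about 63% in these data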;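 note: 0% = DMSO wells and 100% = LY294002 at 200 µM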
# IEC-6 tox-2 – cytotoxicity in rat IEC-6 cells, cytotoxicity control for KLF5 inhibitor project, cell-based, luminescence, triplicate; shares compounds with KLF5 inhibitor; 610 tested, 56% active; inhibition, % at 4 µM; IEC-6 rat intestinal cells, viability luminescence; in the data active = inhibition above about 23%;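 note: cells exposed to compounds for 48 hours before viability read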
# IEC-6 tox confirm – cytotoxic compounds in IEC-6 epithelial cells, confirmation, cytotoxicity control, cell-based, luminescence; IEC-6 rat intestinal epithelial viability; shares compounds with IEC-6 tox-1; 1,900 tested, 63% active; inhibition, % at 5 µM;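 note: 0% = vehicle and 100% = reference cytotoxic drug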
# Starred values were filed as active, the others as inactive; x = not tested or not shown. Sampled rows, rich in hits. Any-hit rate of the full collection: about 1.8%. Cut-off read from the data, not from the text of the source, unless noted: active = inhibition above about 22%; inactive = the rest.
SMILES,APP transl inh,KLF5 inhibitor,IEC-6 tox-1,Ba/F3 V617F tox,BaF3 parental,KLF5 inh confirm,IEC-6 tox-2,others
COc1cc(-c2noc(C)c2C#Cc2ccccn2)cc(OC)c1OC,x,62*,82*,x,x,71*,61*,IEC-6 tox confirm=62*
COc1ccc2c(c1)C(C)=CC(C)(C)N2S(=O)(=O)c1ccc(NC(C)=O)cc1,x,81*,90*,x,x,88*,59*,IEC-6 tox confirm=57*
CCC(=O)NC(c1ccc(OC)c(OC)c1)c1cc(Cl)c2cccnc2c1O (stereo unspecified),62*,68*,11,81*,39*,87*,30*,
O=C(Cc1ccc(N2CCNC2=O)cc1)N1CCCC(Nc2cccc(F)c2)C1 (stereo unspecified),x,70*,71*,x,x,71*,47*,IEC-6 tox confirm=56*
Cc1c(C(=O)OCCOC(C)C)[nH]c2c1C(=O)CC(c1ccco1)C2 (stereo unspecified),96*,77*,89*,81*,86*,85*,67*,IEC-6 tox confirm=60*
CCC(C(=O)Nc1ccc([N+](=O)[O-])cn1)c1ccccc1 (stereo unspecified),x,-26,0,x,x,x,x,
COc1ccc(Cc2nnc(N/N=C/c3ccc(O)cc3)[nH]c2=O)cc1OC,86*,65*,-3,-5,4,106*,12,
CCN(CC)CCNC(=O)c1ccc2c(c1NCCO)C(=O)c1ccccc1C2=O,x,107*,100*,96*,102*,89*,102*,IEC-6 tox confirm=102*
CC1=C(Sc2ccccn2)C(=O)NC(C)(C)C1,2,12,0,-3,4,x,x,
COc1cccc(NC(=O)c2nc(SC)ncc2Cl)c1,x,-12,10,x,x,x,x,
O=C(CSc1n[nH]c(-c2ccccn2)n1)Nc1ccc(Cl)cc1,x,73*,44*,x,x,63*,18,IEC-6 tox confirm=29*
CCOc1ccccc1NC1=CC(=O)CC(c2ccccc2)C1 (stereo unspecified),-26,-23,2,-2,5,x,x,
Cc1cccc(N2CCN(C(=O)c3ccc(CS(=O)(=O)c4ccccc4C)o3)CC2C)c1 (stereo unspecified),96*,89*,76*,75*,77*,75*,53*,IEC-6 tox confirm=48*
CC(C)Cc1ccccc1O,x,-21,1,x,x,x,x,
CN1/C(=C\C(=O)C[n+]2ccc(C(=O)c3ccccc3)cc2)C(C)(C)c2ccccc21,-11,-28,1,-2,-1,x,x,
O=C(Nc1cccc(C(F)(F)F)c1)C1CCCO1 (stereo unspecified),12,-3,-3,-3,2,x,x,
COc1cc(OC)c2cc(C(=O)N/N=C/c3ccccc3O)[nH]c2c1,x,84*,15,x,x,57,2,
CN1CCc2c(n(CC(O)CNCc3ccccc3)c3ccccc23)C1=O (stereo unspecified),-12,14,9,1,-6,x,x,
CCCN1C=CC(=C2C(=O)c3ccccc3C2=O)C=C1,81*,107*,18,18,21,106*,24*,
O=C(N/N=C/c1c(O)ccc2ccccc12)c1cccnc1,x,82*,75*,x,x,81*,20,IEC-6 tox confirm=19
Cc1cccc(N2CCN(C(=O)c3cccc(N4CCCC4=O)c3)C(C)C2)c1 (stereo unspecified),x,64*,63*,x,x,69*,36*,IEC-6 tox confirm=40*
O=C(Nc1nc2cc3c(cc2s1)OCO3)C1=COCCO1,-75,78*,21,11,15,49,12,
CCC(=O)OCC(=O)N=c1sccn1Cc1ccc(C)cc1,x,-31,-5,x,x,x,x,
COc1ccc(/C=N/NC(=O)c2[nH]c3ccc(Br)cc3c2-c2ccccc2)cc1,97*,82*,73*,96*,93*,90*,86*,IEC-6 tox confirm=83*
O=C(CSCC(=O)Nc1ccccc1)N/N=C/c1c(O)ccc2ccccc12,66*,68*,-2,2,3,79*,0,
SMILES,APP transl inh,KLF5 inhibitor,IEC-6 tox-1,Ba/F3 V617F tox,BaF3 parental,KLF5 inh confirm,IEC-6 tox-2,others
COc1cc(/C=C/c2nc3ccccc3c(=O)[nH]2)ccc1OC(F)F,x,-127,-1,x,x,x,x,
CCN(Cc1ccccc1)C(=O)CS(=O)(=O)c1ccccc1,2,-3,-4,-1,0,x,x,
O=C(N/N=C/c1cc(O)ccc1Br)c1cccnc1,x,80*,66*,x,x,90*,17,IEC-6 tox confirm=18
COC(=O)c1[nH]c2c(c1C)C(=O)CC(c1ccccc1)C2 (stereo unspecified),96*,72*,87*,74*,75*,88*,72*,IEC-6 tox confirm=64*
CN(C)c1ccc(NC(=O)CSc2nc3ccccc3c(=O)n2C2CCCCC2)cc1,1,-4,2,1,6,x,x,
COc1ccccc1NC(=O)c1nnn(CC(=O)Nc2ccccc2)c1N,-9,-10,5,4,9,x,x,
C/C(=N\OCc1cccc(C(=O)O)c1)c1ccc(Cl)cc1,x,64*,6,2,4,51,-1,
COc1ccc(C(=O)Nc2nc3ccccc3s2)c(OC)c1,x,101*,22,x,x,80*,17,
Cc1cc(-c2ccc(S(=O)(=O)N(C)Cc3ccccc3)cc2)on1,x,-9,9,x,x,x,x,
CCc1ccc(NC(=O)c2cnn3ccccc23)cc1,-135,87*,7,2,5,82*,3,
O=C(c1ccccc1)N1N=C(c2ccccc2)CC1(O)C(F)(F)F (stereo unspecified),x,-21,5,x,x,x,x,
COc1ccc(/C=N\N=C2/SC(CC(=O)O)C(=O)N2c2ccc(O)cc2)cc1OC (stereo unspecified),-5,-16,-10,-2,4,x,x,
CCOC(=O)N1CCN(C(=O)CN(Cc2ccc(Cl)cc2)S(=O)(=O)c2ccc(C)cc2)CC1,-3,7,-1,-2,3,x,x,
CCOc1cc(Br)cc(/C=N/NC(=O)c2cccnc2)c1O,x,100*,-1,x,x,94*,-3,
COc1ccc(OC)c(N/C=C/C(=O)c2ccccc2)c1,x,70*,4,x,x,76*,2,
CCOc1ccc(CCNC(=O)CCS(=O)(=O)c2ccc(OC)cc2)cc1OCC,11,-4,1,-1,1,x,x,
Cc1cc(C)c2nc(Cl)c(C3NC(=O)c4ccccc4N3)cc2c1 (stereo unspecified),-11,-25,0,-1,5,x,x,
O=C(N/N=C\c1c(O)ccc2ccccc12)c1cncc(Br)c1,x,70*,95*,x,x,86*,56*,IEC-6 tox confirm=65*
O=C(Nc1cccc(Cl)c1)Nc1nccs1,-40,-88,11,1,6,x,x,
